Bioassay records deposited in PubChem BioAssay by several laboratories.
BaF3 tox: counter-screen for JAK2V617F inhibitors: parental Ba/F3 viability inhibitors. CellTiter-Glo ATP luminescence. inhibition, % at 5.6 µM. 220,000 tested, 1.1% active;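 active = inhibition above a per-campaign cutoff, the mean inhibition of all tested compounds plus 3 SD, cut at about 27% in these data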;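 note: 0% = DMSO wells and 100% = JAK Inhibitor I control wells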
aSyn 5UTR inh: MLPCN primary screen, SNCA 5' untranslated region | 300,000 tested, 0.82% active | alpha-synuclein 5'UTR reporter, inhibitor activity | inhibition, % (tested at 7.5 µM) | AID 1813; in the data active = inhibition above about 60%;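 note: H4 neuroglioblastoma cells stably carrying SNCA 5'UTR luciferase fusion; 0% = DMSO wells and 100% = positive control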
Ba/F3 V617F tox: reduce viability of Ba/F3 cells dependent on JAK2V617F; Ba/F3 EpoR-JAK2V617F viability, ATP luminescence; inhibition, % at 5.6 µM; 220,000 tested, 1.1% active; AID 1446;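 active = inhibition above the campaign mean plus 3 SD over all tested compounds, cut at about 24% in these data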;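 note: cytokine-independent growth of Ba/F3 cells driven by EpoR plus mutant JAK2; 0% = DMSO-treated cells and 100% = JAK inhibitor I control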
KLF5 inhibitor: inhibitors of KLF5 expression; DLD-1 KLF5 promoter-luciferase reporter, luminescence; inhibition, % at 5 µM; 290,000 tested, 0.23% active;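 active = inhibition above a per-plate limit of that plate's mean compound inhibition plus 3 SD, cut at about 60% in these data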;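 note: 0% = DMSO wells and 100% = LY294002 at 200 µM; higher means less KLF5 promoter-driven luciferase light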
IEC-6 cytotox: counter-screen for KLF5 inhibitors: cytotoxicity in IEC-6 cells. 290,000 tested, 0.78% active. IEC-6 cytotoxicity, luminescence viability. AID 1825. inhibition, % at 5 µM;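 note: 0% = plate median of test compound wells and 100% = cytotoxic reference compound wells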
APP 5UTR inh: APP translation inhibition; SH-SY5Y APP 5'UTR-luciferase reporter, luminescence; inhibition, % at 2 µM; 190,000 tested, 0.82% active; AID 1285;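 active = inhibition above a set limit, derived from the sample mean plus 3 SD, cut at about 45% in these data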
IEC-6 tox confirm: IEC-6 cytotoxicity, confirmation assay; 1,900 tested, 63% active; inhibition, % at 5 µM; shares compounds with IEC-6 cytotox; IEC-6 rat intestinal epithelial viability, luminescence; AID 1907;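 note: 0% = vehicle and 100% = reference cytotoxic drug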
Starred values were filed as active, the others as inactive; i = inactive; ? = inconclusive; . = no result shown. Sampled rows, rich in hits. Any-hit rate of the full collection: about 2.2%. Cut-off read from the data, not from the text of the source, unless noted: active = inhibition above about 22%; inactive = the rest.

SMILES | BaF3 tox | aSyn 5UTR inh | Ba/F3 V617F tox | KLF5 inhibitor | IEC-6 cytotox | APP 5UTR inh | IEC-6 tox confirm
COc1ccc(C(=O)Nc2sc3c(c2C#N)CCN(C(C)=O)C3)cc1 | 10 | -72 | 4 | -14 | 4 | -8 | .
O=C(NNC(=O)c1cccnc1SCc1cccc([N+](=O)[O-])c1)c1ccc(F)cc1 | 7 | -1 | 0 | 8 | -11 | 20 | .
O=C(NCCCCc1ccccc1)c1ccc(F)cc1 | . | -45 | . | . | . | . | .
CC(C)C(C(=O)NCC1CCCO1)N(CC1CCCO1)C(=O)CNS(=O)(=O)c1ccccc1 (centres undefined) | . | -11 | . | 1 | 1 | . | .
COc1ccc(-c2nnc(SCC(=O)c3cc(C)n(Cc4cccs4)c3C)o2)cc1 | 2 | -4 | 0 | -13 | 2 | -5 | .
COc1ccc(C2c3cc(OC)c(OC)cc3CCN2C(=O)c2ccccc2Br)cc1OC (centres undefined) | . | 12 | . | -29 | 4 | . | .
CSc1nnc(NC(=O)c2nc(S(=O)(=O)Cc3cccc(C)c3)ncc2Cl)s1 | . | -10 | . | 24 | 45* | . | 19
CN(Cc1ccccc1)C(=O)Cn1c(=O)c2cccn2c2cccnc21 | . | 11 | . | -20 | 1 | . | .
COc1ccc(NC(=O)c2c(N)no[n+]2[O-])cc1 | 0 | 12 | -4 | 15 | 33* | 18 | 28*
O=C(CCCCCNc1nc(=S)[nH]c2ccccc12)NCc1ccccc1Cl | 2 | 1 | 0 | -6 | 0 | 4 | .
CCCCC(=NCCc1c(C)[nH]c2ccccc12)C1=C(O)CC(c2ccccc2)CC1=O (centres undefined) | 5 | 51 | 0 | -12 | 0 | 5 | .
COc1ccc2oc(C(=O)OCC(=O)NCc3ccccc3OC)c(C)c2c1 | . | 2 | . | . | . | . | .
COCCN1CCN(C(=O)c2ccc3c(c2)S(=O)(=O)c2ccccc2C3=O)CC1 | . | -18 | . | . | . | . | .
COc1ccc(-c2ccnc(-c3ccncc3)n2)cc1 | 13 | -2 | 19 | 10 | 30* | . | 18
COc1ccccc1NC(=O)Cn1nnc(C(=O)NCc2cccs2)c1N | . | 86* | . | 56 | 79* | . | 53*
CCN1CCN(c2ccc(NC(=O)c3ccc([N+](=O)[O-])o3)cc2Cl)CC1 | 48* | 126* | 76* | 1 | 70* | 94* | 45*
COc1ccc(Cl)cc1NC(=O)CSc1nc(Nc2ccccc2)nc(N2CCOCC2)n1 | . | 8 | . | 9 | 30* | . | 12
O=C(c1cc(COc2cccc3cnccc23)on1)N1CCCC(CCCO)C1 (centres undefined) | . | -5 | . | 6 | 23* | . | 25*
Cc1ccccc1C(=O)Nc1ccc(Cl)cn1 | 2 | -114 | -4 | -85 | -2 | -68 | .
C=C1C(=O)[C@@]23[C@H](O)C[C@@H]4C(C)(C)CC[C@H](O)[C@@]4(C)[C@@H]2CC[C@@H]1[C@H]3O | 92* | 18 | 98* | 12 | 65* | 84* | 44*
COC(=O)c1cn(C(=O)c2ccc(OC)cc2)c2ccccc12 | . | -147 | . | 31 | 52* | . | 34*
Cc1ccc(/C=C2\SC(=S)N(CC(=O)Nc3cccnc3)C2=O)cc1 | 8 | 17 | 0 | 2 | -3 | -8 | .
CC(=O)Nc1c2c(nn1-c1ccc(Cl)cc1)CSC2 | . | -4 | . | -4 | 1 | . | .
CCC[C@@H](CNC)NC[C@H](Cc1ccccc1)NCCCCc1ccccc1 | . | -16 | . | -22 | 24* | . | 101*
COc1ccc(C)cc1NC(=O)CN(C)C1CCCCC1 | . | 19 | . | -1 | 1 | . | .
SMILES | BaF3 tox | aSyn 5UTR inh | Ba/F3 V617F tox | KLF5 inhibitor | IEC-6 cytotox | APP 5UTR inh | IEC-6 tox confirm
CSc1nnc2c3ccccc3n(CCc3ccccc3)c2n1 | 2 | 14 | -1 | -39 | 46* | 22 | 42*
CCOc1ccc(NC(=O)CN(C)C(=O)c2cccnc2Sc2ccccc2Cl)cc1OCC | . | 16 | . | . | . | . | .
CC(=O)N(C1=C(Cl)C(=O)c2ccccc2C1=O)C1CCCCC1 | -5 | ? | 2 | -13 | 25* | . | 8
O=C(O)C1CCN(S(=O)(=O)c2ccc(N3CCCC3C(=O)O)c([N+](=O)[O-])c2)CC1 (centres undefined) | . | 8 | . | -15 | 0 | . | .
Oc1ccc(-c2cnc3ccccc3n2)cc1 | . | -72 | . | . | . | . | .
CN(C)c1ccc(/C=N/NC(=O)CN2CCCCC2)cc1Br | . | 5 | . | -12 | 1 | . | .
O=S(=O)(Nn1cnnc1)c1ccc(F)cc1 | 5 | -8 | 0 | -19 | -5 | -1 | .
CCOC(=O)c1ccc(NC(=S)N2CCN(C(=O)C3CCCO3)CC2)cc1 (centres undefined) | . | -4 | . | -7 | 29* | . | 7
O=C(Nc1ccc(C(=O)N2CCCCC2)cc1)c1ccc([N+](=O)[O-])cc1 | . | 11 | . | -37 | -6 | . | .
O=C(Nc1ccc2c(c1)C(=O)NC2=O)c1cccc(C(F)(F)F)c1 | . | -13 | . | -9 | 1 | . | .
c1ccc(CCc2nc3ccccc3[nH]2)cc1 | 3 | -120 | -1 | -93 | -5 | -58 | .
O=C(c1cc(-c2ccccc2Cl)nc2ccc(Br)cc12)N1CCN(c2ccccn2)CC1 | . | 23 | . | 10 | 46* | . | 6
O=C(c1ccco1)N1CCN(Cc2cccc3ccccc23)CC1 | . | 17 | . | 6 | 26* | . | 16
O=C(Nc1ccc(N2CCCC2)cc1)c1ccc(Cl)cc1Cl | . | -88 | . | -60 | 0 | . | .
Cc1occc1C(=O)N/N=C/c1ccc(OCc2ccccc2)cc1 | 0 | -138 | 0 | -107 | -10 | . | .
COc1ccc(CC(=O)NCc2ccccc2)cc1 | . | -154 | . | 45 | 50* | . | 37*
CCOC(=O)Cn1c(S(=O)(=O)Cc2cccc(F)c2)nc(-c2ccccc2)c1-c1ccccc1 | 5 | 50 | 2 | -28 | 23* | 5 | 20
Cc1ccc(C)c(C(=O)CSc2nc3ccccc3c(=O)[nH]2)c1 | 8 | -4 | 0 | 3 | 44* | -14 | 48*
CCOc1ccccc1C(=O)Nc1nnc(Cc2ccc(OC)c(OC)c2)s1 | . | 43 | . | -5 | -7 | . | .
O=C1NC(c2ccc(Br)cc2)Nc2ccccc21 (centres undefined) | . | -38 | . | 5 | 33* | . | 33*
CCc1cn([C@H]2C[C@H](O)[C@@H](CO)O2)c(=O)[nH]c1=O | 6 | 0 | 4 | -4 | 2 | 15 | .
COc1ccc(NS(=O)(=O)c2cccc(C(=O)NNC(=O)COc3ccccc3)c2)cc1 | . | 20 | . | . | . | . | .
CCCc1cnc(NCCNCC(O)COc2ccc(Cl)c(Cl)c2)nc1 (centres undefined) | -3 | 18 | 8 | -20 | 3 | . | .
